# Hit rate of the full screen: of about 5,500 compounds, about 2,000 (36%) were called active. Not shown: some 18% with an inconclusive outcome. This is one part of the list. Values without a mark were called inactive. Rule as the data show it: active = normalized growth mostly below about 0.91 (no sharp cut-off); inconclusive = no clear call, values can overlap the other calls; inactive = mostly above about 0.92.
# Assay: chemical genetic growth profiling, strain panel (AID 1159580);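 also: tested at 20 µM; growth read once vehicle control cultures reached saturation at 30 °C; 1 = growth at the plate median or of vehicle wells; lower values mean less growth of the strain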
# Settings: growth OD
# [1] = S. cerevisiae deletion strains, locus YAL013W, strain DEP1, stronger effect = lower value
# [2] = S. cerevisiae deletion strains, locus YBR229C, strain ROT2, stronger effect = lower value
# [3] = S. cerevisiae deletion strains, locus YDL101C, strain DUN1, stronger effect = lower value
# [4] = S. cerevisiae deletion strains, locus YDL134C, strain PPH21, stronger effect = lower value
# [5] = S. cerevisiae deletion strains, locus YDR150W, strain NUM1, stronger effect = lower value
# [6] = S. cerevisiae deletion strains, locus YEL061C, strain CIN8, stronger effect = lower value
# [7] = S. cerevisiae deletion strains, locus YGR078C, strain PAC10, stronger effect = lower value
# [8] = S. cerevisiae deletion strains, locus YHR030C, strain SLT2, stronger effect = lower value
# [9] = S. cerevisiae deletion strains, locus YJR043C, strain POL32, stronger effect = lower value
# [10] = S. cerevisiae deletion strains, locus YJR075W, strain HOC1, stronger effect = lower value
# [11] = S. cerevisiae deletion strains, locus YLR039C, strain RIC1, stronger effect = lower value
# [12] = S. cerevisiae deletion strains, locus YLR262C, strain YPT6, stronger effect = lower value
# [13] = S. cerevisiae deletion strains, locus YMR263W, strain SAP30, stronger effect = lower value
# [14] = S. cerevisiae deletion strains, locus YMR307W, strain GAS1, stronger effect = lower value
# [15] = S. cerevisiae deletion strains, locus YNL153C, strain GIM3, stronger effect = lower value
# [16] = S. cerevisiae deletion strains, locus YNL322C, strain KRE1, stronger effect = lower value
# [17] = S. cerevisiae deletion strains, locus YOL006C, strain TOP1, stronger effect = lower value
# [18] = S. cerevisiae deletion strains, locus YPL055C, strain LGE1, stronger effect = lower value
# [19] = S. cerevisiae deletion strains, locus YPL241C, strain CIN2, stronger effect = lower value
# [20] = S. cerevisiae strains, strain wild type, stronger effect = lower value
# [21] = S. cerevisiae deletion strains, locus YHR087W, strain rtc3, stronger effect = lower value
# [22] = S. cerevisiae deletion strains, locus YJL187C, strain SWE1, stronger effect = lower value
# [23] = S. cerevisiae deletion strains, locus YLR058C, strain SHM2 (second series), stronger effect = lower value
# [24] = S. cerevisiae deletion strains, locus YLR085C, strain ARP6, stronger effect = lower value
# [25] = S. cerevisiae deletion strains, locus YML094W, strain GIM5, stronger effect = lower value
# [26] = S. cerevisiae deletion strains, locus YMR219W, strain ESC1, stronger effect = lower value
# [27] = S. cerevisiae deletion strains, locus YNL298W, strain CLA4 (second series), stronger effect = lower value
# [28] = S. cerevisiae deletion strains, locus YNR030W, strain Alg12, stronger effect = lower value
# [29] = S. cerevisiae deletion strains, locus YPR135W, strain CTF4, stronger effect = lower value
structure (smiles),measurement,setting,value
CN(C)CCC[C@@]1(c2ccc(F)cc2)OCc2cc(C#N)ccc21,normalized growth,[1],1.02
same,normalized growth,"S. cerevisiae deletion strains, locus YBR021W, strain FUR4, stronger effect = lower value",1.02
same,normalized growth,[2],1.01
same,normalized growth,"S. cerevisiae deletion strains, locus YCL029C, strain bik1, stronger effect = lower value",1.02
same,normalized growth,"S. cerevisiae deletion strains, locus YDL035C, strain GPR1, stronger effect = lower value",1.02
same,normalized growth,"S. cerevisiae deletion strains, locus YDL074C, strain BRE1, stronger effect = lower value",1.02
same,normalized growth,[3],1.02
same,normalized growth,[4],1.01
same,normalized growth,"S. cerevisiae deletion strains, locus YDL185W, strain tfp1, stronger effect = lower value",1.03
same,normalized growth,"S. cerevisiae deletion strains, locus YDL192W, strain arf1, stronger effect = lower value",1.02
same,normalized growth,"S. cerevisiae deletion strains, locus YDR101C, strain arx1, stronger effect = lower value",1.02
same,normalized growth,[5],1.02
same,normalized growth,"S. cerevisiae deletion strains, locus YDR162C, strain NBP2, stronger effect = lower value",1.01
same,normalized growth,"S. cerevisiae deletion strains, locus YDR318W, strain mcm21, stronger effect = lower value",1.03
same,normalized growth,"S. cerevisiae deletion strains, locus YDR388W, stronger effect = lower value",1.02
same,normalized growth,"S. cerevisiae deletion strains, locus YDR502C, strain sam2, stronger effect = lower value",1.02
same,normalized growth,[6],1.01
same,normalized growth,"S. cerevisiae deletion strains, locus YER110C, stronger effect = lower value",1.03
same,normalized growth,"S. cerevisiae deletion strains, locus YER155C, strain BEM2, stronger effect = lower value",1.01
same,normalized growth,"S. cerevisiae deletion strains, locus YER167W, strain BCK2, stronger effect = lower value",1.02
same,normalized growth,"S. cerevisiae deletion strains, locus YGL078C, strain dbp3, stronger effect = lower value",1.03
same,normalized growth,"S. cerevisiae deletion strains, locus YGL086W, strain mad1, stronger effect = lower value",1.02
same,normalized growth,"S. cerevisiae deletion strains, locus YGL248W, strain PDE1, stronger effect = lower value",1.02
same,normalized growth,[7],1.03
same,normalized growth,"S. cerevisiae deletion strains, locus YGR135W, strain pre9, stronger effect = lower value",1.03
same,normalized growth,"S. cerevisiae deletion strains, locus YGR229C, strain SMI1, stronger effect = lower value",1.02
same,normalized growth,"S. cerevisiae deletion strains, locus YGR252W, strain gcn5, stronger effect = lower value",1.06
same,normalized growth,[8],1.01
same,normalized growth,"S. cerevisiae deletion strains, locus YHR079C, strain IRE1 (second series), stronger effect = lower value",1.02
same,normalized growth,"S. cerevisiae deletion strains, locus YHR094C, strain hxt1, stronger effect = lower value",1.02
same,normalized growth,"S. cerevisiae deletion strains, locus YHR129C, strain ARP1, stronger effect = lower value",1.01
same,normalized growth,"S. cerevisiae deletion strains, locus YHR200W, strain rpn10, stronger effect = lower value",1.02
same,normalized growth,"S. cerevisiae deletion strains, locus YIL066C, strain RNR3, stronger effect = lower value",1.03
same,normalized growth,"S. cerevisiae deletion strains, locus YIL073C, strain SPO22, stronger effect = lower value",1.06
same,normalized growth,"S. cerevisiae deletion strains, locus YIL125W, strain kgd1, stronger effect = lower value",1.02
same,normalized growth,"S. cerevisiae deletion strains, locus YIR030C, strain dcg1, stronger effect = lower value",1.02
same,normalized growth,"S. cerevisiae deletion strains, locus YJL095W, strain BCK1, stronger effect = lower value",1.02
same,normalized growth,"S. cerevisiae deletion strains, locus YJL134W, strain LCB3, stronger effect = lower value",1.03
same,normalized growth,"S. cerevisiae deletion strains, locus YJL168C, strain set2, stronger effect = lower value",1.02
same,normalized growth,"S. cerevisiae deletion strains, locus YJL187C, strain SWE1 (second series), stronger effect = lower value",1.02
same,normalized growth,[9],1.01
same,normalized growth,[10],1.01
same,normalized growth,"S. cerevisiae deletion strains, locus YKL009W, strain mrt4, stronger effect = lower value",1.03
same,normalized growth,"S. cerevisiae deletion strains, locus YKL068W, stronger effect = lower value",1.02
same,normalized growth,"S. cerevisiae deletion strains, locus YKL085W, strain MDH1 (second series), stronger effect = lower value",0.999
same,normalized growth,"S. cerevisiae deletion strains, locus YKL085W, strain MDH1, stronger effect = lower value",0.999
same,normalized growth,"S. cerevisiae deletion strains, locus YKL190W, strain CNB1, stronger effect = lower value",1.03
same,normalized growth,"S. cerevisiae deletion strains, locus YKR001C, strain vps1, stronger effect = lower value",1.03
same,normalized growth,[11],1.04
same,normalized growth,"S. cerevisiae deletion strains, locus YLR058C, strain SHM2, stronger effect = lower value",1.02
same,normalized growth,"S. cerevisiae deletion strains, locus YLR102C, strain apc9, stronger effect = lower value",1.02
same,normalized growth,[12],1.04
same,normalized growth,"S. cerevisiae deletion strains, locus YLR268W, strain sec22, stronger effect = lower value",1.01
same,normalized growth,"S. cerevisiae deletion strains, locus YLR330W, strain CHS5, stronger effect = lower value",1.01
same,normalized growth,"S. cerevisiae deletion strains, locus YLR342W, strain FKS1 (second series), stronger effect = lower value",1.03
same,normalized growth,"S. cerevisiae deletion strains, locus YLR371W, strain rom2, stronger effect = lower value",1.02
same,normalized growth,"S. cerevisiae deletion strains, locus YLR418C, strain cdc73, stronger effect = lower value",1
same,normalized growth,"S. cerevisiae deletion strains, locus YML016C, strain PPZ1, stronger effect = lower value",1.02
same,normalized growth,"S. cerevisiae deletion strains, locus YML032C, strain rad52, stronger effect = lower value",1.02
same,normalized growth,"S. cerevisiae deletion strains, locus YML124C, strain tub3, stronger effect = lower value",1.01
same,normalized growth,"S. cerevisiae deletion strains, locus YMR078C, strain ctf18, stronger effect = lower value",1.03
same,normalized growth,"S. cerevisiae deletion strains, locus YMR223W, strain ubp8, stronger effect = lower value",1.04
same,normalized growth,[13],1.02
same,normalized growth,[14],1.05
same,normalized growth,"S. cerevisiae deletion strains, locus YNL067W, strain RPL9B, stronger effect = lower value",1.02
same,normalized growth,"S. cerevisiae deletion strains, locus YNL128W, strain TEP1, stronger effect = lower value",1.02
same,normalized growth,[15],1.01
same,normalized growth,"S. cerevisiae deletion strains, locus YNL233W, strain BNI4, stronger effect = lower value",1.01
same,normalized growth,"S. cerevisiae deletion strains, locus YNL250W, strain rad50, stronger effect = lower value",1.03
same,normalized growth,"S. cerevisiae deletion strains, locus YNL271C, strain bni1, stronger effect = lower value",1.03
same,normalized growth,"S. cerevisiae deletion strains, locus YNL298W, strain CLA4, stronger effect = lower value",1.04
same,normalized growth,"S. cerevisiae deletion strains, locus YNL307C, strain MCK1, stronger effect = lower value",1.02
same,normalized growth,[16],1.01
same,normalized growth,"S. cerevisiae deletion strains, locus YNR052C, strain pop2, stronger effect = lower value",1.02
same,normalized growth,[17],1.05
same,normalized growth,"S. cerevisiae deletion strains, locus YOL012C, strain htz1",1.16
same,normalized growth,"S. cerevisiae deletion strains, locus YOL147C, strain pex11, stronger effect = lower value",1.02
same,normalized growth,"S. cerevisiae deletion strains, locus YOR061W, strain CKA2, stronger effect = lower value",1.02
same,normalized growth,"S. cerevisiae deletion strains, locus YOR069W, strain VPS5, stronger effect = lower value",1.01
same,normalized growth,"S. cerevisiae deletion strains, locus YOR136W, strain idh2, stronger effect = lower value",1.02
same,normalized growth,"S. cerevisiae deletion strains, locus YOR144C, strain elg1, stronger effect = lower value",1.02
same,normalized growth,"S. cerevisiae deletion strains, locus YOR184W, strain ser1, stronger effect = lower value",1.03
same,normalized growth,"S. cerevisiae deletion strains, locus YOR316C, strain cot1, stronger effect = lower value",1.02
same,normalized growth,[18],1.03
same,normalized growth,[19],1.01
same,normalized growth,"S. cerevisiae deletion strains, locus YPR119W, strain clb2, stronger effect = lower value",1.01
same,normalized growth,"S. cerevisiae deletion strains, locus YPR141C, strain kar3, stronger effect = lower value",1.03
same,normalized growth,"S. cerevisiae deletion strains, locus YPR163C, strain tif3, stronger effect = lower value",1.02
same,normalized growth,"S. cerevisiae deletion strains, locus YPR167C, strain met16, stronger effect = lower value",1.02
same,normalized growth,"S. cerevisiae deletion strains, strain wtn01, stronger effect = lower value",1.01
same,normalized growth,[20],1.02
CCCc1ccc(-c2nc(-c3ccc(C)cc3)no2)cc1,normalized growth,[1],0.999
same,normalized growth,[2],0.994
same,normalized growth,[3],0.971
same,normalized growth,[5],1.01
same,normalized growth,[6],1.01
same,normalized growth,[7],0.973
same,normalized growth,[8],1
same,normalized growth,[21],0.984
same,normalized growth,[22],0.978
same,normalized growth,[9],0.991
same,normalized growth,[10],0.95
same,normalized growth,[11],1.09
same,normalized growth,[23],0.995
same,normalized growth,[24],1.02
same,normalized growth,[12],1.04
same,normalized growth,[25],0.988
same,normalized growth,[26],0.992
same,normalized growth,[13],0.994
same,normalized growth,[14],1.04
same,normalized growth,[15],0.965
same,normalized growth,[27],0.987
same,normalized growth,[16],0.989
same,normalized growth,[28],0.973
same,normalized growth,[18],0.975
same,normalized growth,[19],0.941
same,normalized growth,[29],1.06
same,normalized growth,[20],1.01
CCCc1ccc(/C(C)=N\O)cc1,normalized growth,[1],0.939
same,normalized growth,[2],0.921 (active)
same,normalized growth,[3],0.955
same,normalized growth,[4],0.965
same,normalized growth,[5],0.858
same,normalized growth,[6],0.902 (active)
same,normalized growth,[7],0.93
same,normalized growth,[8],0.778
same,normalized growth,[21],0.909 (active)
same,normalized growth,[22],0.926 (active)
same,normalized growth,[9],0.949
same,normalized growth,[10],0.816 (active)
same,normalized growth,[11],0.777 (active)
same,normalized growth,[23],0.92 (active)
same,normalized growth,[24],0.756 (active)
same,normalized growth,[12],0.834
same,normalized growth,[25],0.947
same,normalized growth,[26],0.932 (active)
same,normalized growth,[13],0.963
same,normalized growth,[14],1.18
same,normalized growth,[15],0.946
same,normalized growth,[27],0.94
same,normalized growth,[16],0.919 (active)
same,normalized growth,[28],0.96
same,normalized growth,[17],0.945
same,normalized growth,[18],0.848
same,normalized growth,[19],0.949
same,normalized growth,[29],0.518 (active)
C/C(=N/O)c1ccc2c(c1)C(C)(C)CCC2(C)C,normalized growth,[1],1.01
same,normalized growth,[2],0.987
same,normalized growth,"S. cerevisiae deletion strains, locus YCL061C, strain MRC1, stronger effect = lower value",0.964
same,normalized growth,[3],1.01
same,normalized growth,[4],0.99
same,normalized growth,[5],0.985
same,normalized growth,[6],0.995
same,normalized growth,[7],0.981
same,normalized growth,[8],0.984
same,normalized growth,[21],0.977
same,normalized growth,[22],0.976
same,normalized growth,[9],0.989
same,normalized growth,[10],0.954
same,normalized growth,[11],0.847
same,normalized growth,[23],0.985
same,normalized growth,[24],0.963
same,normalized growth,[12],0.939
same,normalized growth,[25],0.992
same,normalized growth,[26],0.991
same,normalized growth,[13],0.979
same,normalized growth,[14],0.92
same,normalized growth,[15],0.967
same,normalized growth,[27],0.962
same,normalized growth,[16],0.995
same,normalized growth,[28],0.958
same,normalized growth,[18],0.996
same,normalized growth,[19],0.953
same,normalized growth,[29],0.915

# From PubChem BioAssay AID1159580 (chemical genetic matrix, 2015)
